Source: PubChem
aSyn rescue: qHTS of alpha-syn Inhibitors | Yeast expressing alpha-synuclein, growth rescue, BacTiter-Glo, 24 h | Potency, µM (highest dose often 46.1 µM), for the others: top-dose growth rescue (activation), actives largely listed as activators | 0.14% of 370,000 active | AID 652106, 2013; further: potency means the concentration at half of the fitted maximal effect; % of control where 0% means no effect; nearly all actives have a fitted effect of over 65% in size
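Readout is rescue of growth in alpha-synuclein-expressing yeast, so inhibitors of toxicity appear as activators. Growth after 24 hr at 30 deg C in galactose medium is quantified by luminescence.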
FUS suppressor: qHTS for Suppressors of FUS Proteinopathy: Primary screen using FUS-linked yeast assay; S. cerevisiae FUS-expressing, growth rescue, OD600, 24 h; Potency, µM (highest dose often 76.6 µM), hits mostly activators; 0.24% of 390,000 active; AID 1347120, 2019;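 further: potency means the concentration at half of the fitted maximal effect; plate controls were DMSO vehicle for no effect and reference control for full effect; nearly all actives have a fitted effect of over 55% in size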
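Steps: raffinose overnight preculture; dilution to OD 0.005 in 2% galactose minimal medium; compound addition (concentration series); 24hr at 30C, 99% humidity; absorbance read at 600 nm.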
Abeta rescue: qHTS for compounds that reverse cellular toxicity of Amyloid beta (A-beta) peptide in yeast: Primary Screen; Potency, µM (highest dose often 46.1 µM), most hits filed as activators; yeast expressing A-beta42, growth rescue, OD600, 48 h; response scale: 0% DMSO, 100% iron-clioquinol control; 0.063% of 410,000 active; further: potency means the concentration at half of the fitted maximal effect; nearly all actives have a fitted effect of over 55% in size
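Yeast growth medium received pinned compounds, then yeast cells expressing toxic A-beta were added; plates incubated at 30 C for 48 hr. Growth read as absorbance at 600 nm, normalized to DMSO and equimolar FeCl3 plus clioquinol controls.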
TDP-43 yeast inh: qHTS of TDP-43 Inhibitors; Potency, µM (series often up to 46.1 µM), for the others: at the top dose growth rescue (activation), usual class: activators; TDP-43 expressing yeast growth rescue, BacTiter-Glo, 24 h; 1.8% of 410,000 active; AID 652104, 2013; further: potency means the concentration at half of the fitted maximal effect; % of control where 0% means no effect; nearly all actives have a fitted effect of over 50% in size
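Yeast cells expressing TDP-43 under galactose induction are exposed to compounds for 24 hr at 30 deg C. BacTiter-Glo luminescence measures growth, so protective compounds score as activators.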
IDH1 R132H inh: qHTS for Inhibitors of mutant isocitrate dehydrogenase 1 (IDH1): qHTS | Isocitrate dehydrogenase [NADP] cytoplasmic (Homo sapiens), O75874 | Potency, µM (doses to about 76.6 µM), inactives show top-dose activity change, negative = inhibition, most hits filed as inhibitors | AID 602179, 2012 | 0.093% of 390,000 active | IDH1-R132H enzyme, NADPH consumption, diaphorase/resazurin fluorescence; further: potency means the concentration at half of the fitted maximal effect; on the % scale 0 is the no-effect control and ±100 the full control effect; nearly all actives have a fitted effect of over 65% in size
Target sequence (O75874 whole entry R132H, stated change not applied): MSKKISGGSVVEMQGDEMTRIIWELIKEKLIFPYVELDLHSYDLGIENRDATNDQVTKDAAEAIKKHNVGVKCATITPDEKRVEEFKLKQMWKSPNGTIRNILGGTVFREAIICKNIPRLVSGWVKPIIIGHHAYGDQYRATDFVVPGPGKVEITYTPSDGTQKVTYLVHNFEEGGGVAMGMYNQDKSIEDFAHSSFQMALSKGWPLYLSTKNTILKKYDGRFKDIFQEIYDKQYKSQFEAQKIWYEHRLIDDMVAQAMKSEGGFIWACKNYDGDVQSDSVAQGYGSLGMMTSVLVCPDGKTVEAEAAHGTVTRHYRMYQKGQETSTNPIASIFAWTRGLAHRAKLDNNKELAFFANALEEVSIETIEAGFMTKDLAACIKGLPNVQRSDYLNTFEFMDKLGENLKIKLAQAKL
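IDH1-R132H (0.5 ug/mL) preincubated 30 min with compound, then NADPH (0.016 mM) and alpha-KG (2 mM) added; 80 min at RT, pH 7.5. Remaining NADPH coupled via diaphorase/resazurin to fluorescence (540/590 nm); concentration-response curves normalized to no-enzyme control.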
LDHA block: qHTS assay for inhibitors of human lactate dehydrogenase; L-lactate dehydrogenase A chain (Homo sapiens), P00338; purified LDHA, NADH/diaphorase-resazurin fluorescence; hits give low values; activity change, % (values are at about 110 or 230 µM); 0.15% of 480,000 active; in the data active means activity change below about -30%; inconclusive means mostly about -25% to -30%;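 further: plate controls were DMSO wells for no effect and wells without enzyme for full effect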
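LDH5 2 nM; NADH 0.06 mM, pyruvate 0.2 mM; 200 mM Tris pH 7.4, EDTA, Tween-20; 5 min RT. Detection: diaphorase 0.133 mg/mL + resazurin 37 µM, fluorescence ex540/em590 at 0 and 20 min; normalized to enzyme-free and DMSO wells.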
* hit, by the source's call; i = inactive; u = inconclusive; x = no result given; ! = a repeat was not active. An excerpt weighted towards active compounds, which were near 2% of everything screened. Unless noted, the call rests on the fitted dose curve; in most records, active means well fitted curve in the direction sought with a large enough effect; inconclusive means small, poorly fitted or top-dose-only effect, or another doubt; inactive means no such curve, though single readings can be large; an effect the other way counts as inactive or inconclusive.

SMILES	aSyn rescue	FUS suppressor	Abeta rescue	TDP-43 yeast inh	IDH1 R132H inh	LDHA block
COCCNC(=O)Cn1cc2c(n1)CCC(C)C2 (stereo not given)	-1.1%	i	i	6.3%	-5.0%	3.5
COC(=O)[C@@]12CCCN1[C@H](c1ccc(-c3ccc4c(c3)OCO4)c(OC)c1)[C@H]1C(=O)N(C)C(=O)[C@H]12	-0.2%	u	i	16.3%	-5.7%	-11.2
COc1ccc(S(=O)(=O)N(C)C[C@H]2Oc3ccc(NS(=O)(=O)c4ccc(F)cc4)cc3C(=O)N([C@H](C)CO)C[C@@H]2C)cc1	2.3%	31.6µM*	i	27.7%	0.0%	-1.2
COc1cc(N2C(=O)C=CC2=O)ccc1N1C(=O)C=CC1=O	14.7%	x	i	20µM*	2.3%	-6.7
CC1(C)NC(=O)N(CCCCOc2ccc(Cl)cc2)C1=O	10.9%	i	i	-13.4%	2.7%	4.2
CC(C)C1CCC(C)C(C2(C#N)C(N)=C(C=O)CC2(C#N)C#N)C1=O (stereo not given)	x	x	x	x	x	13.5
Cc1cc(C(=O)CCl)c(C)n1CCc1ccccc1	-11.3%	i	i	10µM*	-12.6%	-1.9
COc1ccc(Cl)cc1NC(=O)CN(C)CC(=O)Nc1ccc(Br)cc1	4.8%	i	i	22.4µM*	8.0%	1.1
CN1CCN(c2nc3ccccc3nc2C(C#N)C(=O)NCc2ccccc2)CC1 (stereo not given)	x	x	x	x	x	-4.4
O=C(CN1CCN(c2ccccn2)CC1)N1N=C(c2cc3ccccc3o2)CC1c1ccco1 (stereo not given)	x	x	x	x	x	-9.4
Cc1cc(C(=O)NCc2ccco2)c2cccc(-c3ccccc3)c2n1	x	x	x	x	x	0.7
O=C(Oc1cccc(C(=S)N2CCOCC2)c1)c1ccc([N+](=O)[O-])cc1[N+](=O)[O-]	-56.3%	i	i	11.2µM*	3.2%	6.0
Cc1cc(C)cc(Cn2c(C)c(C(=O)N(C)Cc3ccc(F)cc3)sc2=O)c1	10.5%	i	i	31.6µM*	x	3.5
O=c1c2ccccc2oc2cc(Br)ccc12	u	i	i	9.5%	3.7%	-2.7
Cc1c(/C=N/NC(=O)c2ccc(O)cc2)c2ccccn2c1C(=O)c1ccc(F)cc1	-9.9%	u	i	15.9%	-0.1%	-5.4
COCCN(CCOC)c1ncnc2c1c(-c1ccccc1)cn2-c1ccc(C)c(Cl)c1	x	i	i	25.1µM*	-6.3%	-0.4
C[C@@]12C(=O)Nc3ccc(F)cc3C(=O)N1[C@H]1c3ccccc3OC[C@@H]1[C@@H]2c1ccccc1	7.4%	u	i	14.1µM*	12.0%	-3.1
CCc1c(C)nc2nncn2c1Nc1ccc(C(C)C)cc1	x	i	i	12.6µM*	2.2%	-0.3
Cc1ccccc1CS(=O)(=O)c1nnc([C@H](Cc2ccccc2)NC(=O)OC(C)(C)C)o1	-58.8%	i	i	-72.2%	-5.1%	-4.0
COc1cccc(N2CCN(c3cnc4ccccc4n3)CC2)c1	5.9%	i	i	35.5µM*	8.1%	1.4
CN(Cc1ccccc1)Cc1nc2c(c(=O)n(C)c(=O)n2C)n1CCc1ccccc1	-1.1%	i	i	-21.0%	0.7%	-30.8*!
CS(=O)(=O)c1ccccc1COC(=O)Nc1ccc(Cl)cc1	5.3%	i	i	12.6µM*	-0.2%	-1.8
COCCn1cnnc1SCc1ccc(Br)cc1	x	x	x	x	x	-2.4
COc1cccc(CNc2nc3cc(-c4ccccc4C)sc3c(=O)n2C)c1	u	u	i	17.8µM*	x	-5.8
CCCCCCCCN1C(=O)[C@H](CC(=O)NCc2ccc(OC)c(OC)c2)C[C@@]2(C(=O)OC)CC(C)(C)CC=C12	u	u	i	22.4µM*	x	7.3
SMILES	aSyn rescue	FUS suppressor	Abeta rescue	TDP-43 yeast inh	IDH1 R132H inh	LDHA block
O=C(NCc1ccc(Cl)cc1)c1ccc2c(c1)N(Cc1ccccc1F)C(=O)c1ccccc1S2=O (stereo not given)	x	28.2µM*	i	0.4%	19.0%	0.8
Cc1nn(C)cc1CN(C)C(=O)Cn1nc(C(F)(F)F)c(Br)c1C1CC1	x	x	x	x	x	1.9
Cc1cccc(Oc2cnn(C(C)(C)C)c(=O)c2Cl)c1	9.7%	i	i	10µM*	4.7%	-0.5
Cc1oc(-c2cccs2)nc1CC(=O)Nc1ccc(F)cc1F	x	x	x	x	x	6.4
Nc1nc(SCc2ccccc2)ns1	-0.4%	i	i	30.0%	1.0%	-6.0
CCOc1cc(/C=C/c2ncc(C(=O)O)s2)cc(Br)c1OC	x	x	x	x	x	-8.0
O=C(COC(=O)/C=C/c1ccc(C(F)(F)F)cc1)NC1CC1	14.2%	i	i	6.31µM*	1.4%	-0.7
COC(=O)c1c(NC(=O)c2ccccc2)sc(Cc2ccccc2)c1C	1.2%	i	i	22.0%	2.0%	-5.6
Cc1ccc(OCC(=O)Nc2ccc3c(C)cc(=O)oc3c2)cc1	x	x	x	x	x	-5.0
O=C(CSc1nc2cc3c(cc2c(=O)n1Cc1ccco1)OCO3)Nc1ccc(F)cc1	x	x	x	x	x	-0.5
COc1ccc(C2c3[nH]c4ccc(OC)cc4c3CCN2C(=O)Nc2ccccc2)cc1 (stereo not given)	x	u	i	20µM*	8.6%	3.4
CC[n+]1ccc(/C=C/c2ccc(N(C)C)cc2)c2ccccc21	-60.3%	u	i	-85.9%	25.3%	-1.2
Cc1ccc(-c2cc(C(=O)OCC(=O)NCC(C)C)c3ccccc3n2)o1	x	x	x	x	x	2.4
CCCCN(Cc1ccccc1)c1ccc(NS(=O)(=O)c2ccc(C)c(C)c2)cc1C(=O)O	x	x	x	x	x	0.0
COc1ccccc1CNc1cc(-c2ccccc2)ccc1OC	-11.5%	x	i	12.6µM*	-4.5%	0.6
CC(C)c1cccc(C(C)C)c1NC(=O)C1CC=CCC1 (stereo not given)	x	x	x	x	x	-31.8*
CC(/C=N/Nc1ccc([N+](=O)[O-])cc1[N+](=O)[O-])=C\c1ccco1	x	x	x	x	x	10.5
OC(c1cccc(Cl)c1)c1nc(-c2cccc3cccnc23)cs1 (stereo not given)	17.8µM*	i	u	u	x	-8.6
Cc1ccc(C(=O)N2CCN(S(=O)(=O)c3cc(Br)ccc3Br)CC2)o1	-32.8%	i	i	20µM*	0.5%	-6.6
COc1ccc2c(C)c(CCC(=O)NCCc3ccccc3)c(=O)oc2c1	x	i	i	u	18.1%	-12.7
O=C1CSc2ccc(C(=O)Nc3cccc(S(=O)(=O)Nc4ccc(Br)cc4)c3)cc2N1	-6.6%	7.08µM*	i	-14.2%	6.7%	-5.7
NC(=O)N/N=C/C=C/c1ccccc1	-19.0%	i	i	3.98µM*	-0.9%	-2.3
O=C(c1cccs1)N1CCC(C(=O)N2CCN(Cc3ccc4c(c3)OCO4)CC2)CC1	-1.6%	i	i	-3.6%	1.0%	0.7
